High-throughput results from PubChem BioAssay.
HepG2 viability: HepG2 cytotoxicity, counter-screen for TGF-b inhibitors; Potency, µM (series often up to 46.1 µM), for the others: top-dose activity change, negative = cytotoxicity, usual class: cytotoxic; AID 588856; HepG2 CAGA-GFP viability, ATP luminescence, 18 h; 410,000 tested, 0.76% active
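HepG2 CAGA-GFP cells (1000/well, DMEM with 1% FBS) received compound, then TGF-beta at 500 pg/mL final, and were incubated 18 hours at 37 degrees C. Viability was read by CellTiter-Glo luminescence. Media-only wells were set as complete cell-killing and DMSO as no toxicity.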
TDP1 cell CPT: DT40-hTDP1 cell growth loss with CPT. chicken DT40 Tdp1-/-;hTDP1 cells + 20 nM CPT, ATP luminescence, 48 h. Potency, µM (highest dose often 46.2 µM), without a hit: at the top dose activity change, negative = growth inhibition, usual class: inhibitors. 420,000 tested, 12% active; further: on the % scale 0 is the no-effect control and ±100 the full control effect; nearly all actives have a fitted effect of over 55% in size
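Chicken DT40 Tdp1-/- cells stably complemented with human TDP1 were seeded at 400 cells/well in medium containing 20 nM camptothecin, exposed to pin-transferred compounds, and grown at 37 °C for at least 48 hr. Viability was read as ATP luminescence.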
TDP1 cell noCPT: qHTS for Inhibitors of human tyrosyl-DNA phosphodiesterase 1 (TDP1): qHTS in cells in absence of CPT; Potency, µM (titrated, usually from 46.2 µM), without a hit: top-dose activity change, negative = growth inhibition, hits mostly inhibitors; DT40 Tdp1-/- hTDP1 cells, no CPT, ATP luminescence, 48 h; 420,000 tested, 15% active; further: on the % scale 0 is the no-effect control and ±100 the full control effect; nearly all actives have a fitted effect of over 55% in size
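Readout: luminescence from CellTiter-Glo after 30 min in the dark at RT. Cells: DT40 Tdp1-/- with stable hTDP1, 400/well. Exposure: compounds alone, ≥48 hr, 37 °C.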
TGFb SMAD3 inh: blocks TGF-b signaling; HepG2 CAGA-GFP TGF-b/SMAD3 reporter, GFP fluorescence, 18 h; TGF-beta stimulated, 500 pg/mL final; AID 588855; Potency, µM (doses to about 46.1 µM), for the others: at the highest dose activity, negative = inhibition, actives largely listed as inhibitors; 410,000 tested, 1.2% active; further: on the % scale 0 is the no-effect control and ±100 the full control effect; nearly all actives have a fitted effect of over 65% in size
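Cell-based qHTS in HEPG2 carrying a CAGA-GFP Smad reporter; compounds added before 500 pg/mL final TGF-beta, 18 h incubation at 37 degrees C, GFP fluorescence quantified per cell by imaging cytometry.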
HT1080NT lethal: kills 2HG-producing HT-1080-NT fibrosarcoma cells; HT-1080-NT fibrosarcoma viability, CellTiter-Glo ATP luminescence, 48 h; Potency, µM (doses to about 46.1 µM), without a hit: at the top dose activity, negative = less viability, usual class: cytotoxic; 360,000 tested, 1.6% active; AID 686970;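 further: NT is the 2HG producing partner of a matched IDH1 knockdown line; 0% = DMSO-treated cells and -100% = media-only wells without cells; nearly all actives have a fitted effect of over 55% in size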
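A 48-hour cytotoxicity screen used HT-1080-NT cells plated 2 hours before compound delivery. ATP-based CellTiter-Glo luminescence measured viability, normalized to DMSO and no-cell controls.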
HT1080 IDH1KD tx: kills HT-1080 cells with IDH1 knockdown. AID 686971. Potency, µM (series often up to 46.1 µM), inactives show top-dose activity, negative = toxicity, hits mostly cytotoxic. 360,000 tested, 2% active. HT-1080 IDH1 knockdown viability, ATP luminescence, 48 h;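 further: 0% = DMSO wells and -100% = cell-free medium wells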
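Assay cells: HT-1080 with IDH1 knockdown, 750 per well, RPMI/5% FBS. Exposure: 48 h at 37 °C following 2 h pre-incubation. Read: CellTiter-Glo luminescence; fitted concentration-response, curve class assigned.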
* marks the source's active call; other numbers are inactive results; [ ] = dose if it differs, or a comment. Most compounds without a hit are left out; they make up all but 17% or so of the library. The call rests on the fitted dose curve; in most records, active means well fitted curve in the direction sought with a large enough effect; inconclusive means small, poorly fitted or top-dose-only effect, or another doubt; inactive means no such curve, though single readings can be large; an effect the other way counts as inactive or inconclusive. Potency means the concentration at half of the fitted maximal effect.

How did COc1ccccc1N1CCN(C(=O)C2CCN(S(=O)(=O)c3ccccc3F)CC2)CC1 do in these assays?
HepG2 viability: 0%; TDP1 cell CPT: inconclusive; TDP1 cell noCPT: 23µM*; TGFb SMAD3 inh: 5%; HT1080NT lethal: 3%; HT1080 IDH1KD tx: 4%

What do the screens show for `COc1ccc(NC(=O)Nc2ccc(F)cc2F)c(C)c1`?
HepG2 viability: 4%; TDP1 cell CPT: inconclusive; TDP1 cell noCPT: inconclusive; TGFb SMAD3 inh: -10%; HT1080NT lethal: 4%; HT1080 IDH1KD tx: 8%

Results for COc1cc(CNc2cc(C)ccc2C)cc(OC)c1OC ?
HepG2 viability: 1%; TDP1 cell CPT: inconclusive; TDP1 cell noCPT: inconclusive; TGFb SMAD3 inh: 4%; HT1080NT lethal: inconclusive; HT1080 IDH1KD tx: -6%[9.24 µM]

What do the screens show for `COc1cccc(C=NNc2nnc(NN=Cc3cccc(OC)c3OC)c3ccccc23)c1OC`?
HepG2 viability: -37%; TDP1 cell CPT: 23µM*; TDP1 cell noCPT: 21µM*; TGFb SMAD3 inh: inconclusive; HT1080NT lethal: -16%; HT1080 IDH1KD tx: -11%

What do the screens show for `O=C(NCC1CCCO1)C(=O)N/N=C\c1ccc2c(c1)OCO2` (stereo unspecified)?
HepG2 viability: 8%; TDP1 cell CPT: -8%; TDP1 cell noCPT: 12%; TGFb SMAD3 inh: -5%; HT1080NT lethal: -1%; HT1080 IDH1KD tx: -2%

What do the screens show for `CC(=O)Oc1cc(C(=O)OCC(=O)NC23CC4CC(CC(C4)C2)C3)cc(OC(C)=O)c1OC(C)=O`?
HepG2 viability: -38%; TDP1 cell CPT: 5.8µM*; TDP1 cell noCPT: inconclusive; TGFb SMAD3 inh: -22%; HT1080NT lethal: -27%; HT1080 IDH1KD tx: inconclusive

Results for COc1ccc(C(=O)NCCc2c[nH]c3ccccc23)cc1OC ?
HepG2 viability: -11%; TDP1 cell CPT: 15%; TDP1 cell noCPT: -28%; TGFb SMAD3 inh: -6%; HT1080NT lethal: 7%; HT1080 IDH1KD tx: -5%

How did COc1ccccc1NC(=S)NCCc1c[nH]c2ccccc12 do in these assays?
HepG2 viability: -12%; TDP1 cell CPT: 15µM*; TDP1 cell noCPT: 18µM*; TGFb SMAD3 inh: -18%; HT1080NT lethal: -22%; HT1080 IDH1KD tx: -16%

What do the screens show for `COc1ccccc1/C=C/CN1CCN(Cc2ccc(F)cc2)C(CCO)C1` (stereo unspecified)?
HepG2 viability: -4%; TDP1 cell CPT: inconclusive; TDP1 cell noCPT: 18µM*; TGFb SMAD3 inh: inconclusive; HT1080NT lethal: -8%; HT1080 IDH1KD tx: -1%

What do the screens show for `O=C1/C(=C/c2cccnc2)SC(=S)N1C1CCS(=O)(=O)C1` (stereo unspecified)?
HepG2 viability: -33%; TDP1 cell CPT: 10µM*; TDP1 cell noCPT: 9.2µM*; TGFb SMAD3 inh: -10%; HT1080NT lethal: -24%; HT1080 IDH1KD tx: 18µM*

Results for COc1ccc2[nH]c(=O)c(-c3nnn(-c4ccc(Cl)nc4)n3)cc2c1 ?
HepG2 viability: 0%; TDP1 cell CPT: 12µM*; TDP1 cell noCPT: inconclusive; TGFb SMAD3 inh: 34%; HT1080NT lethal: 1%; HT1080 IDH1KD tx: 2%

How did O=S1(=O)CCN(C2CCCC2)CC1 do in these assays?
HepG2 viability: -21%; TDP1 cell CPT: -5%; TDP1 cell noCPT: -16%; TGFb SMAD3 inh: -3%; HT1080NT lethal: 10%; HT1080 IDH1KD tx: 7%

Results for Cc1ccc2oc(-c3cccc(NC(=O)Cc4ccc(Cl)cc4)c3)nc2c1 ?
HepG2 viability: -4%; TDP1 cell CPT: -2%; TDP1 cell noCPT: -6%; TGFb SMAD3 inh: -4%

What do the screens show for `CCN(CC(=O)Nc1c(F)cccc1F)C(=O)c1cccn1C`?
HepG2 viability: 2%; TDP1 cell CPT: -2%; TDP1 cell noCPT: 9%; TGFb SMAD3 inh: 2%; HT1080NT lethal: 9%; HT1080 IDH1KD tx: 6%

How did COC(=O)[C@]12CCCCC=C1N(CCc1ccc(OC)c(OC)c1)C(=O)[C@H](CC(=O)NCCc1ccccc1OC)C2 do in these assays?
TDP1 cell CPT: inconclusive; TDP1 cell noCPT: 18µM*; HT1080NT lethal: -2%; HT1080 IDH1KD tx: -13%

What do the screens show for `CN(CC(=O)NC(=O)NCc1ccco1)Cc1nc2ccccc2c(=O)[nH]1`?
HepG2 viability: -1%; TDP1 cell CPT: 4.6µM*; TDP1 cell noCPT: 1.6µM*; TGFb SMAD3 inh: inconclusive; HT1080NT lethal: inconclusive; HT1080 IDH1KD tx: 11µM*

Results for CC(=O)c1ccc(S(=O)(=O)Nc2ccc(-c3cn4c(C)csc4n3)cc2)cc1 ?
HepG2 viability: 1%; TDP1 cell CPT: 3%; TDP1 cell noCPT: 0%; TGFb SMAD3 inh: -8%

Results for Cc1ccc2oc(Nc3nc(-c4ccccc4)cc(=O)[nH]3)nc2c1 ?
HepG2 viability: -18%; TDP1 cell CPT: 3.3µM*; TDP1 cell noCPT: 4.6µM*; TGFb SMAD3 inh: -2%; HT1080NT lethal: -4%; HT1080 IDH1KD tx: inconclusive

What do the screens show for `CC1=C(C(=O)N2CCCC(N3CCN(c4ccccc4C)CC3)C2)OCCO1` (stereo unspecified)?
HepG2 viability: -1%; TDP1 cell CPT: inconclusive; TDP1 cell noCPT: inconclusive; TGFb SMAD3 inh: -22%; HT1080NT lethal: 6%; HT1080 IDH1KD tx: 2%

How did COC(=O)[C@]12CCCCC=C1N(CCc1ccc(OC)c(OC)c1)C(=O)[C@H](CC(=O)NCc1ccccc1)C2 do in these assays?
TDP1 cell CPT: inconclusive; TDP1 cell noCPT: 21µM*; HT1080NT lethal: 8%; HT1080 IDH1KD tx: 4%

Results for CCOc1nc(NCCN2CCOCC2)nc(Nc2ccc([N+](=O)[O-])cc2)n1 ?
HepG2 viability: -8%; TDP1 cell CPT: inconclusive; TDP1 cell noCPT: inconclusive; TGFb SMAD3 inh: -3%; HT1080NT lethal: -17%; HT1080 IDH1KD tx: -6%

How did Cc1ccc(C(=O)NNC(=O)COc2ccc(Cl)cc2C)o1 do in these assays?
HepG2 viability: 2%; TDP1 cell CPT: inconclusive; TDP1 cell noCPT: inconclusive; TGFb SMAD3 inh: 2%; HT1080NT lethal: 6%; HT1080 IDH1KD tx: 2%

Results for N#Cc1cc([N+](=O)[O-])ccc1NC(=O)COC(=O)CN1C(=O)C2CCCCC2C1=O (stereo unspecified) ?
HepG2 viability: 9%; TDP1 cell CPT: inconclusive; TDP1 cell noCPT: -21%; TGFb SMAD3 inh: 2%; HT1080NT lethal: -3%; HT1080 IDH1KD tx: 0%
